TROY NFkB inh = blocks TROY-dependent signaling in reporter cells; Q293 LMP1-TROYcd NF-kB luciferase reporter, 4 h; inhibition, % at 10 µM; actives 0.98% (n = 360,000); AID 1347056;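 active = compounds whose plate-normalised and pattern-corrected inhibition of the luciferase reporter signal at the single screening dose is 50% or more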
Shn3 inh set2 = Schnurri-3 reporter inhibition in Clone20 osteoblasts | Clone20 osteoblast Shn3 3'UTR firefly luciferase, 24 h | inhibition, % at 12.5 µM | actives 0.52% (n = 360,000) | AID 588674;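 active = mean inhibition of at least 75% with every replicate also reaching 75%; inconclusive = mean inhibition at least 75% but some replicate below; inactive = mean inhibition below 75%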;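 note: 0% = median of neutral control wells and 100% = pilot-screen positive control compound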
TWEAK-Fn14 inh = inhibitors of TWEAK-Fn14 interaction signaling | TWEAK-stimulated Fn14 reporter cells, luciferase luminescence, 8 h | inhibition, % at 10 µM | actives 2% (n = 360,000) | AID 1159606; in the data active = inhibition above about 50%
MITF TRPM1 inh = inhibitors of MITF-driven TRPM1 promoter in melanoma cells | AID 488899 | actives 0.83% (n = 330,000) | inhibition, % at 12.5 µM | SK-MEL-5 TRPM1 promoter luciferase, 24 h;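 active = mean inhibition across replicates of 60% or more, whatever share of single replicates reaches that level; inconclusive = some that reach 60%, reason not given; inactive = mean inhibition across replicates below 60%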
LMP1 NFkB inh = Epstein-Barr LMP1 NF-kappaB reporter inhibition | LMP1-induced NF-kappaB luciferase reporter cells, luminescence | AID 504558 | inhibition, % at 12.5 µM | actives 0.69% (n = 350,000); in the data active = inhibition above about 41%; inconclusive = no clear call, values can overlap the other calls;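 note: 0% = neutral control wells and 100% = reference inhibitor control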
Peg3 prom inh = reduces Peg3 promoter-driven luciferase expression in HeLa; HeLa PEG-Prom luciferase reporter, luminescence, overnight; inhibition, % at 20 µM; actives 1.7% (n = 360,000);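 active = inhibition of at least 50% at 20 µM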
An asterisk follows results filed as active; ? = inconclusive; . = not tested or not shown. Shown are actives, neighbours in structure and some others; about 4.1% of the full set was active somewhere.

SMILES | TROY NFkB inh | Shn3 inh set2 | TWEAK-Fn14 inh | MITF TRPM1 inh | LMP1 NFkB inh | Peg3 prom inh
O=C(OCC(=O)N1CCN(C(=O)c2ccco2)CC1)c1cc(-c2ccc(F)cc2)nc2ccccc12 | 2 | -6 | 52* | 2 | 5 | 1
CC(C)(C)c1ccc(COc2ccsc2C(=O)O)cc1 | -39 | -22 | -38 | -22 | -9 | -85
CC(C)(C)n1nnnc1C(c1ccc(C(F)(F)F)cc1)N(Cc1ccc(F)cc1)Cc1ccco1 (centres undefined) | 4 | 89* | 22 | 3 | 1 | -4
CCOC(=O)CN1C(=O)SC(CC(=O)Nc2nccs2)C1=O (centres undefined) | . | 16 | 67* | 8 | -5 | -7
CC1CC(CN)CC(CO)C1 (centres undefined) | 23 | -3 | 53* | 10 | 2 | 9
CC(C)(C)c1ccc(CC(=O)N2CCC2(C)C(=O)NCc2cccc3ccccc23)cc1 (centres undefined) | 5 | 8 | 7 | . | . | 52*
Cc1ccccc1N=CC1=C(O)c2ccccc2C1=O | 78* | 24 | 106* | 46 | 38 | 19
Fc1ccc(Nc2nc(NCc3ccco3)c3ccccc3n2)cc1 | 46 | 80 | 62* | 16 | 12 | -27
Cc1nc(C)c(-c2csc(Nc3ccc(F)cc3)n2)s1 | -18 | -47 | 31 | -27 | -57 | -186
O=C(CSC1=NCCS1)Nc1ccnc2ccccc12 | 29 | 67 | 52* | 2 | 12 | 23
CN(C)CCCN(C(=O)c1ccc(S(=O)(=O)N(C)C2CCCCC2)cc1)c1nc2ccc(F)cc2s1 | -12 | -1 | -2 | 30 | -1 | 10
CCOC(=O)N1CCN(S(=O)(=O)c2ccc(C(=O)NNc3nc4cc(C)cc(C)c4s3)cc2)CC1 | 10 | 82 | -19 | 55 | 5 | 46
COCOCCn1cc(CN2CCS(=O)(=O)N(Cc3ccc(-c4ccc(OC)nc4)cc3)C(C(C)C)C2=O)nn1 (centres undefined) | -1 | 24 | 11 | . | 3 | -15
CCC(NC(C)C)C(O)c1ccc(O)c2[nH]c(=O)ccc12 (centres undefined) | 11 | 10 | -17 | -1 | 74* | 7
O=C(NCC1COc2ccccc2O1)Nc1ccccc1F (centres undefined) | -35 | -7 | -15 | -3 | -2 | -27
O=C(CCCNS(=O)(=O)c1ccc(Br)cc1)N1CC[C@@]2(O)CCCC[C@H]2C1 | 3 | 13 | -1 | 8 | 2 | 15
O=C(Nc1ccc2oc(-c3ccccc3)nc2c1)c1cc(-n2cnnc2)ccc1Cl | -34 | -1 | 32 | -42 | -6 | -118
CCOc1ccc(C(C(=O)NC2CCCC2)N(C(=O)c2snc(C(N)=O)c2N)c2cccc(O)c2)cc1 (centres undefined) | 13 | 6 | 27 | 0 | 0 | 53*
CCOc1ccc2c(C)c(Cl)c(=O)oc2c1 | -18 | -5 | -12 | 2 | 64* | -36
COC(=O)c1cccc(NC(=S)NC(C)C)c1 | 3 | 11 | 3 | 9 | 7 | -2
Cc1ccc(NC(=O)CN(c2ccc(Cl)cc2)S(=O)(=O)c2cc([N+](=O)[O-])ccc2Cl)cc1 | 14 | -8 | 34 | 9 | -8 | 27
CC(=O)Nc1c(I)c(C(=O)N[C@H]2C(O)O[C@H](CO)[C@@H](O)[C@@H]2O)c(I)c(N(C)C(C)=O)c1I (some centres undefined) | 7 | -8 | 3 | 1 | 1 | 3
O=C(NCc1ccccc1F)C1CCN(C(=O)Nc2ccc(F)cc2)CC1 | -17 | 10 | 99* | 0 | 3 | 2
Cc1nnc(NC(=O)c2ccc3c(c2)OCO3)s1 | -39 | -34 | 1 | -47 | -13 | -160
CN(C(=O)c1ccno1)c1nnc(-c2ccccn2)s1 | -18 | -19 | 12 | -20 | -4 | -36
SMILES | TROY NFkB inh | Shn3 inh set2 | TWEAK-Fn14 inh | MITF TRPM1 inh | LMP1 NFkB inh | Peg3 prom inh
CC1CN(CCCCOc2ccc(F)cc2)CC(C)O1 (centres undefined) | -11 | -2 | 18 | 16 | -3 | 6
CCN(CC(=O)c1c(N)n(C)c(=O)n(C)c1=O)c1cccc2ccccc12 | 57* | -2 | 99* | 17 | -1 | 17
COc1ccc(S(=O)(=O)N2CCOCC2)cc1NC(=O)COC(=O)C1COc2ccccc2O1 (centres undefined) | 69* | -90 | 43 | 9 | 2 | -193
Cc1ccc(NC(=S)N(CCN2CCOCC2)Cc2cc3cc4c(cc3[nH]c2=O)OCCO4)cc1 | 3 | 7 | 4 | 11 | -4 | 24
O=C(CCCOc1ccccc1)N1CCCCC1 | 58* | 6 | 86* | 6 | 26 | 17
CC1CC(=Cc2ccc(N)cc2)C(=O)O1 (centres undefined) | -31 | -14 | 9 | -46 | -12 | -58
NC(=O)c1nsc(C(=O)N(c2cccc(O)c2)C(C(=O)NC2CCCC2)c2ccc(Cl)cc2)c1N (centres undefined) | 22 | -5 | 18 | 7 | 5 | 31
Fc1ccc(-c2nnc(CN3CCC(c4nc5ccccc5s4)CC3)o2)cc1 | 23 | 2 | 53* | 1 | 10 | 5
CCOc1ccc(NC(=O)C(C)Oc2ccccc2C(=O)Nc2ccc(C)c(Cl)c2)cc1 (centres undefined) | -34 | 20 | -3 | 8 | -20 | -57
COc1ccc2cc(CCOC3CCCCO3)ncc2c1 (centres undefined) | 9 | -27 | 60* | -13 | 15 | -129
CC(=O)Oc1ccc(C(=O)Nc2ccc(C3(C#N)CCCC3)cc2)cc1 | 15 | -94 | 5 | -67 | -34 | -207
COc1cc(/C=N/n2cnnc2)ccc1OC(=O)c1ccncc1 | 63* | 6 | 0 | -7 | -7 | 16
O=C(NCc1ccc(F)c(F)c1)c1cccc2c(-c3cccnc3)coc12 | 28 | 42 | 33 | . | . | -31
COc1ccc(N2CCN(C(=O)COC(=O)c3cnccn3)CC2)cc1 | 18 | 0 | -10 | -2 | -5 | -1
NC(c1csc(NC(=O)Nc2cccc(Cl)c2)n1)C1CCCCC1 (centres undefined) | 1 | 37 | -4 | . | . | 92*
COc1ccc(OC)c2nc3c(C(=O)NCCN(C)C)cccc3nc12 | -2 | 41 | -23 | 73* | -2 | 90*
CC(C)(C)C1CCC(OC(=O)c2ccncc2)CC1 (centres undefined) | -33 | 16 | -29 | 6 | -3 | -21
C/C(CC(=O)Nc1ccc(N(C)C)cc1)=N\NC(=O)c1ccccc1O | 56* | -24 | 24 | 6 | 11 | 18
CC(=O)Nc1ccc(SC[C@H](C)CN2CC[C@H](O)CCC2=O)cc1 | -11 | -15 | -5 | 0 | 5 | -3
Cc1cc(NC(=O)CSc2nc3c(c(=O)n2CCc2ccccc2)SC(C)C3)no1 (centres undefined) | -21 | 5 | 1 | -1 | 77* | 4
COc1cc(NC(=O)c2ccno2)cc(C(=O)Nc2cccc(C(F)(F)F)c2)c1 | -7 | 0 | -5 | 2 | 9 | 1
CCOC(=O)c1c(-c2ccccc2)oc2ccc(OCC)cc12 | -24 | 9 | 1 | -2 | -6 | -12
CCOC(=O)c1cnc(SCc2cccc(C)c2)nc1N | -40 | 2 | -12 | -58 | -22 | -226
